Measured values taken from ChEMBL document CHEMBL1961873, “Compounds: GSK PKIS; Assays: Nanosyn kinase panel” (2012).

Key:
[1] = system: Tyrosine-protein kinase ABL1 (Homo sapiens), P00519 [T315I]; settings: at 1 µM
[2] = system: Tyrosine-protein kinase ABL1 (Homo sapiens), P00519 [Y253F]; settings: at 0.1 µM
[3] = system: Tyrosine-protein kinase ABL1 (Homo sapiens), P00519 [Y253F]; settings: at 1 µM
[4] = target: Tyrosine-protein kinase ABL1 (Homo sapiens) (UniProt P00519); settings: at 0.1 µM
[5] = target: Tyrosine-protein kinase ABL1 (Homo sapiens) (UniProt P00519); settings: at 1 µM
[6] = target: ALK tyrosine kinase receptor (Homo sapiens) (UniProt Q9UM73); settings: at 0.1 µM
ALK tyrosine kinase receptor (Homo sapiens), sequence (Q9UM73 19-1620 limits assumed): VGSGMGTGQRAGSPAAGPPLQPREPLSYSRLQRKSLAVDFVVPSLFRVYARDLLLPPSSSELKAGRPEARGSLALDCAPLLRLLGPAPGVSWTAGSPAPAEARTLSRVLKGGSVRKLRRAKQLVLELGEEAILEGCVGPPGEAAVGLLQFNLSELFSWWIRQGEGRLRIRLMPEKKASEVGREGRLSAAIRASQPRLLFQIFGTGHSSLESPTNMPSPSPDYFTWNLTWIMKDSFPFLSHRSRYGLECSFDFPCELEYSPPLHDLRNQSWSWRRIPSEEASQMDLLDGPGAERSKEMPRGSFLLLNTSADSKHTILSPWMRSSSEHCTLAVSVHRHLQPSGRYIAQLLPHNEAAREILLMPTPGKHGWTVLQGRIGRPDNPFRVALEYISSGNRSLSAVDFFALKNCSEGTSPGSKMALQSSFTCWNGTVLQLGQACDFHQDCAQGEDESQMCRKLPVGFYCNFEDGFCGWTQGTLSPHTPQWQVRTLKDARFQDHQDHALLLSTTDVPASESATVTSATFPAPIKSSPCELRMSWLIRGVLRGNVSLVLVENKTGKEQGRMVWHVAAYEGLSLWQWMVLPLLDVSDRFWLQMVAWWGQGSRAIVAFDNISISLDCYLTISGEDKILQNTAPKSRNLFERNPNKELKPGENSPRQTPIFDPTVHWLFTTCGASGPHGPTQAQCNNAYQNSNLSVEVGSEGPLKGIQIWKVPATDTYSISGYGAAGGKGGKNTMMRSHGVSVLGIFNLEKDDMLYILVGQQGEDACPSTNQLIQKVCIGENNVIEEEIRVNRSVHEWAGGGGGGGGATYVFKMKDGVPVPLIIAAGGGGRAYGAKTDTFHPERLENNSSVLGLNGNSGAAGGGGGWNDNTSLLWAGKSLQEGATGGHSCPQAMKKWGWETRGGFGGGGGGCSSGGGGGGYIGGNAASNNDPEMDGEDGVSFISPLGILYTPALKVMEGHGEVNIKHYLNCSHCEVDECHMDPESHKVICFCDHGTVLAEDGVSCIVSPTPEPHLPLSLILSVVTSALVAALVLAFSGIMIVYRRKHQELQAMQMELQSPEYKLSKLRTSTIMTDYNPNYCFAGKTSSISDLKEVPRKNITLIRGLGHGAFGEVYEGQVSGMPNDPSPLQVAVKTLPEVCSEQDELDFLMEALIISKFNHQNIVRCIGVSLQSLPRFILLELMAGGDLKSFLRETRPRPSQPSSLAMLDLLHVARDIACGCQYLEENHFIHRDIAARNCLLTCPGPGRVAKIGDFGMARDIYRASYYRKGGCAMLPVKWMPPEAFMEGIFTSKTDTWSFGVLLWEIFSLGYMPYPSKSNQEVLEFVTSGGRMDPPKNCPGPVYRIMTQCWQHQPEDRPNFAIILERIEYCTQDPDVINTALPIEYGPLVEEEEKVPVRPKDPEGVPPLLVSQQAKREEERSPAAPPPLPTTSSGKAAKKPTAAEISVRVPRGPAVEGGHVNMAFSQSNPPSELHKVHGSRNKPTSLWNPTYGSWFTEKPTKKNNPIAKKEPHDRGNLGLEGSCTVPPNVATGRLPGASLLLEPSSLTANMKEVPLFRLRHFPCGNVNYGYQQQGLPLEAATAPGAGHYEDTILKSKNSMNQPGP

[7] = target: ALK tyrosine kinase receptor (Homo sapiens) (UniProt Q9UM73); settings: at 1 µM
[8] = target: Tyrosine-protein kinase ABL2 (Homo sapiens) (UniProt P42684); settings: at 0.1 µM
[9] = target: Tyrosine-protein kinase ABL2 (Homo sapiens) (UniProt P42684); settings: at 1 µM
[10] = target: Tyrosine-protein kinase receptor UFO (Homo sapiens) (UniProt P30530); settings: at 0.1 µM
Tyrosine-protein kinase receptor UFO (Homo sapiens), sequence (P30530 whole entry): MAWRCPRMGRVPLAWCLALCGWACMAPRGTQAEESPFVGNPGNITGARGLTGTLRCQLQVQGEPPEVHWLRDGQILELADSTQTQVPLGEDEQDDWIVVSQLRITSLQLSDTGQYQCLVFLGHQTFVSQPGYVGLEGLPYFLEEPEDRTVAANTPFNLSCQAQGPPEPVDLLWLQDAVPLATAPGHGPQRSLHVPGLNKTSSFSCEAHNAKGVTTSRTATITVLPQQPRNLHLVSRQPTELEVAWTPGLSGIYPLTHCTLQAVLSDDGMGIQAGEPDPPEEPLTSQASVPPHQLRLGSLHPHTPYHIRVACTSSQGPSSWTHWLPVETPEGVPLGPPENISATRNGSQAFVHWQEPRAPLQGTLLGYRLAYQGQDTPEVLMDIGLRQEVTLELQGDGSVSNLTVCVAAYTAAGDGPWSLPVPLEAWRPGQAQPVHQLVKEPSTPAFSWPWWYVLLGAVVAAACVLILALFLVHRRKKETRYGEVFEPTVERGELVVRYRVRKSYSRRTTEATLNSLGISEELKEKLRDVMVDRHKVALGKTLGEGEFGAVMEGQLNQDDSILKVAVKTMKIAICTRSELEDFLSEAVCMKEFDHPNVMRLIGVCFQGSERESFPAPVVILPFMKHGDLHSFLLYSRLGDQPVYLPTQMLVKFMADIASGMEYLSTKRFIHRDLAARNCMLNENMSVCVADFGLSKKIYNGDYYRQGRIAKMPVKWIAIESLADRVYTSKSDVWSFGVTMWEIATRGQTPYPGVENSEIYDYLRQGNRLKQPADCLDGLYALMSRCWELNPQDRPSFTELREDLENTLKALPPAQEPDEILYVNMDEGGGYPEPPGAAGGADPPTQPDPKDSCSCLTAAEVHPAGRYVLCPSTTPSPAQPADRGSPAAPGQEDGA

[11] = target: Tyrosine-protein kinase receptor UFO (Homo sapiens) (UniProt P30530); settings: at 1 µM
[12] = target: Tyrosine-protein kinase Blk (Homo sapiens) (UniProt P51451); settings: at 0.1 µM
Tyrosine-protein kinase Blk (Homo sapiens), sequence (P51451 2-505 limits assumed): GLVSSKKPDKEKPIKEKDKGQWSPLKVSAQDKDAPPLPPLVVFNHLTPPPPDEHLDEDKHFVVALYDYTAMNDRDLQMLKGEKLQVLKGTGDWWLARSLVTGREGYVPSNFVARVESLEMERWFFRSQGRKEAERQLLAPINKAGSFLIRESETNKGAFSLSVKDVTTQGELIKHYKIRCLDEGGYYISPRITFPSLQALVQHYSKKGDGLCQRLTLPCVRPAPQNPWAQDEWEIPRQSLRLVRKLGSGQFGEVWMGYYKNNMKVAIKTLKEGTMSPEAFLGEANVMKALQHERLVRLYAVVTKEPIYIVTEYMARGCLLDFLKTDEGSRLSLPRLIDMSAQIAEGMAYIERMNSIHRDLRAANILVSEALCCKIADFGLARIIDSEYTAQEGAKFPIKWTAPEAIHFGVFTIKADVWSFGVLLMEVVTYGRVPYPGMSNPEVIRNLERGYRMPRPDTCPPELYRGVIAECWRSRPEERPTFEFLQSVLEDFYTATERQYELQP

[13] = target: Tyrosine-protein kinase Blk (Homo sapiens) (UniProt P51451); settings: at 1 µM
[14] = target: T1, Cytoplasmic tyrosine-protein kinase BMX (Homo sapiens) (UniProt P51813); settings: at 0.1 µM
T1 sequence (whole entry): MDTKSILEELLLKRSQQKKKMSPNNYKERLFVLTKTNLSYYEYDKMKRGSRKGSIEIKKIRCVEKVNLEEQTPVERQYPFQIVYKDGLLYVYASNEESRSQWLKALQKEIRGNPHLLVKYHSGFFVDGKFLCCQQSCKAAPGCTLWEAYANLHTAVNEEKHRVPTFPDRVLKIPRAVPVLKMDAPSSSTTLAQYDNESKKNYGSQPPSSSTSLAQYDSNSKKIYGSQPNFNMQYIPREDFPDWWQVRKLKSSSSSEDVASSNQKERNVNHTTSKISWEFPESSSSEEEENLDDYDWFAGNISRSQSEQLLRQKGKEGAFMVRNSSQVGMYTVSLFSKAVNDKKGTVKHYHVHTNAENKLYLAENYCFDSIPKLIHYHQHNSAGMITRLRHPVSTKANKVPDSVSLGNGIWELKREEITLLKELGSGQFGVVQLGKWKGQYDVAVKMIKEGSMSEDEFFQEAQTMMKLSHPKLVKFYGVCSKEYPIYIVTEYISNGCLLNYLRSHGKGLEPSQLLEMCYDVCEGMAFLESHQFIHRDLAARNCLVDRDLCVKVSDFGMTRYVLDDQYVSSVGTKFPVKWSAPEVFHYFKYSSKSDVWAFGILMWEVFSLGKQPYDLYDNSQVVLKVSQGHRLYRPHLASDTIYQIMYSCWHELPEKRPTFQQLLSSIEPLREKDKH

[15] = target: T1, Cytoplasmic tyrosine-protein kinase BMX (Homo sapiens); settings: at 1 µM
[16] = target: Protein-tyrosine kinase 6 (Homo sapiens) (UniProt Q13882); settings: at 0.1 µM
Protein-tyrosine kinase 6 (Homo sapiens), sequence (Q13882 whole entry, looked up): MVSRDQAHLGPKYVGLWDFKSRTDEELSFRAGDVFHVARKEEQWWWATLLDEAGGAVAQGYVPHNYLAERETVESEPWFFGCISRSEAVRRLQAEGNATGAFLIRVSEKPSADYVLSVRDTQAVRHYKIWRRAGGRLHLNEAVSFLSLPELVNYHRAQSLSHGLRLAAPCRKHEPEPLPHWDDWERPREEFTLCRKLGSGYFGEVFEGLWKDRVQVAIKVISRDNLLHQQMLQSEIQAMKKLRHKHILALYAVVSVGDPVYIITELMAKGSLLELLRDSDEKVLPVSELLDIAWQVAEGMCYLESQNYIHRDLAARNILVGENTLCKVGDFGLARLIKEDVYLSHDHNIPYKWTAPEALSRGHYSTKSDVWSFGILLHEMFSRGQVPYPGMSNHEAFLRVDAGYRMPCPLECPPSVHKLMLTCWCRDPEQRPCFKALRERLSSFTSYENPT

[17] = target: Protein-tyrosine kinase 6 (Homo sapiens) (UniProt Q13882); settings: at 1 µM
[18] = target: Tyrosine-protein kinase BTK (Homo sapiens) (UniProt Q06187); settings: at 0.1 µM
Tyrosine-protein kinase BTK (Homo sapiens), sequence (Q06187 whole entry): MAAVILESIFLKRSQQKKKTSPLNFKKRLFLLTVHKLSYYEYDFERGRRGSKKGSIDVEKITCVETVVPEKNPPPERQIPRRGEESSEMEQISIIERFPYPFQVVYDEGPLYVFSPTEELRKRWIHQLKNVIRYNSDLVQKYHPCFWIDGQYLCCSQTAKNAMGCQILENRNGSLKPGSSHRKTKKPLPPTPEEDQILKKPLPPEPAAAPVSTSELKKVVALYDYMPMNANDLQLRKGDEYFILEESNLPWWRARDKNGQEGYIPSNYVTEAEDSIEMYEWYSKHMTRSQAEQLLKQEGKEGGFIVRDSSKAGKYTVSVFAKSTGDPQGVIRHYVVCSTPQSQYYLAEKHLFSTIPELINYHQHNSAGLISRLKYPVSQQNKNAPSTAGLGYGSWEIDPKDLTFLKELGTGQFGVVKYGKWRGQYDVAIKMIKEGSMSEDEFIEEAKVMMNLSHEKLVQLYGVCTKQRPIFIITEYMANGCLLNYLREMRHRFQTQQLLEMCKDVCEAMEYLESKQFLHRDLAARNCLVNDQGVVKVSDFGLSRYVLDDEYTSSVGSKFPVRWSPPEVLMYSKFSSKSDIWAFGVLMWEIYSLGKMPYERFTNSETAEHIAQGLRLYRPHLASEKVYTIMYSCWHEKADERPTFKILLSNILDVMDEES

[19] = target: Tyrosine-protein kinase BTK (Homo sapiens) (UniProt Q06187); settings: at 1 µM
[20] = target: Tyrosine-protein kinase CSK (Homo sapiens) (UniProt P41240); settings: at 0.1 µM;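 also: value given is the averaged percent inhibition of CSK kinase activity, from the GSK PKIS kinase inhibitor set screening panel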
Tyrosine-protein kinase CSK (Homo sapiens), sequence (P41240 2-450 limits assumed): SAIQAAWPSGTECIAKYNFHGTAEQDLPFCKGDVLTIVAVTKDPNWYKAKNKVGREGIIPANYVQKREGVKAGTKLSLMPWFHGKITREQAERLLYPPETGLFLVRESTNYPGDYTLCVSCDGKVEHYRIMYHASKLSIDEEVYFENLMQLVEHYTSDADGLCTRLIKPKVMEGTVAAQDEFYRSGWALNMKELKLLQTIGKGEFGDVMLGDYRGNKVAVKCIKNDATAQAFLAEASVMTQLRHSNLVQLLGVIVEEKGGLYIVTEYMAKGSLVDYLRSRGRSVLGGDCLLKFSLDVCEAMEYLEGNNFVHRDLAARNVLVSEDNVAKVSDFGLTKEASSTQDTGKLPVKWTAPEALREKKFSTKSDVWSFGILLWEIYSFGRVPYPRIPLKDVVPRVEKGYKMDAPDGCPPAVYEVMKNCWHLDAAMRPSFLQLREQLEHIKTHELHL

Row | Structure (SMILES) | inhibition [1] [%] | inhibition [2] [%] | inhibition [3] [%] | inhibition [4] [%] | inhibition [5] [%] | inhibition [6] [%] | inhibition [7] [%] | inhibition [8] [%] | inhibition [9] [%] | inhibition [10] [%] | inhibition [11] [%] | inhibition [12] [%] | inhibition [13] [%] | inhibition [14] [%] | inhibition [15] [%] | inhibition [16] [%] | inhibition [17] [%] | inhibition [18] [%] | inhibition [19] [%] | inhibition [20] [%]
1 | CCn1c(-c2nonc2N)nc2cncc(C(=O)N3CCNCC3)c21 | 1.77 | 2.95 | 5.17 | 3.16 | 3.28 | 3.59 | 5.18 | 1.81 | 4.42 | -7.98 | -9.66 | 2.72 | 4.31 | 6.75 | 8.89 | 4.01 | 5.31 | -1.34 | 1.16 | 4.39
2 | O=C1NC(=O)C(c2ccccc2Cl)=C1Nc1cccc(O)c1 | 6.08 | 3.51 | 3.33 | 4.23 | 9.09 | 2.43 | 4.74 | 4.43 | 1.33 | -5.88 | -1.28 | 1.66 | 4.61 | 2.35 | 4.21 | 3.64 | 2.79 | 0.01 | 1.37 | 1.31
3 | O=C1NC(=O)C(N2CCc3ccccc32)=C1c1ccc(Cl)cc1 | 1.87 | 6.01 | 5.27 | 4.41 | 7.9 | 3.63 | 4.31 | 4.83 | 8.28 | -4.63 | -2.89 | 2.66 | 4.59 | -0.48 | 5.82 | 4.84 | 4.71 | 0.29 | 0.58 | 3.38
4 | Nc1ncnc2occ(-c3ccc(NC(=O)Nc4cccc(C(F)(F)F)c4)cc3)c12 | 89.2 | 12.3 | 48.2 | 16.1 | 55.8 | 6.2 | 21.8 | 33.6 | 64.7 |  | 45.3 | 7.81 | 49.1 | 20.4 | 71.3 | 2.23 | 7.46 | 0.15 | 6.68 | 7.62
5 | CCn1c(-c2nonc2N)nc2c(C#CC(C)(C)O)nc(CN3CCCC3)cc21 | 0.96 | 0.59 | -0.16 | 0.66 | 3.27 | -0.84 | 0.01 | 2.08 | 5.65 | 1.88 | 1.53 | -0.49 | 0.66 | 2.82 | -1.55 | -2.67 | -1.74 | -1.44 | -1.15 | -0.07
6 | COc1ccc(COc2ccc(Cc3cnc(N)nc3N)cc2OC)cc1 | -2.04 | 3.15 | 0.75 | 3.16 | 7.34 | -0.54 | 0.01 | 3.27 | 5.98 | 4.25 | 8.25 | 0.45 | 0.47 | 0.39 | 2.06 | -1.66 | -1.6 | 0.23 | 3.61 | 0.54
7 | O=C(Nc1n[nH]c2nc(-c3ccco3)c(Br)cc12)C1CC1 | 26.6 | 3 | 11.5 | 5.46 | 24.1 | 1.26 | 4.4 | 3.57 | 18.4 | -6.59 | -1.16 | 3.07 | 20.5 | 7.33 | 4.58 | 6.01 | 3.67 | -0.13 | 4.11 | 6.94
8 | COc1ccc2cc(-c3c(-c4ccncc4)nc(-c4ccc([S+](C)[O-])cc4)n3C)ccc2c1 (centres undefined) | 12.1 | 1.26 | 4.12 | 2.44 | 8.87 | 1.63 | 3.57 | 2.63 | 9.3 | -6.33 | -3.32 | 1.88 | 6.67 | 4.9 | 3.64 | 8.25 | 42 | 0.83 | 1.4 | 1.52
9 | CNC(=O)c1cncc(/C=C/c2c(Cl)cccc2Cl)c1 | 4.22 | 12.5 | 54.5 | 8.37 | 40.5 | 6 | 9.12 | 7.46 | 35.7 | -6.04 | -1.76 | -1.91 | 5.69 | 4.95 | 22.8 | 13.5 | 56 | -3.87 | 0.37 | 0.49
10 | CS(=O)(=O)CCNCc1ccc(-c2ccc3ncnc(Nc4ccc(OCc5cccc(F)c5)c(C(F)(F)F)c4)c3c2)o1 | 4.21 | 4.9 | 2.89 | 2.03 | 2.75 | 1.6 | 2.6 | 4.19 | 4.05 | -5.05 | -5.02 | 2.7 | 3.9 | 3.53 | 3.77 | 4.08 | 5.42 | 0.73 | -0.77 | 2.85
11 | CS(=O)(=O)CCNCc1nc(-c2ccc3ncnc(Nc4ccc(F)c(Cl)c4)c3c2)cs1 | 6.43 | 1.82 | 18.3 | 3.89 | 18.2 | 0.89 | 3.6 | 4.58 | 9.66 | 0.38 | 0.38 | 1.92 | 7.95 | 0.99 | 7.67 | 1.05 | 5.15 | 0.64 | 4.51 | 2.86
12 | Nc1nc(-c2ccccn2)c(-c2ccc3ncccc3n2)s1 | 3.65 | 3.71 | 3.66 | 5.61 | 12.5 | 1.41 | 4.86 | 3.71 | 8.87 | -2.51 | -4.26 | 2.58 | 1.8 | -0.49 | 3.73 | 2.76 | 7.02 | 1.06 | 0.04 | 9.09
13 | CC(C)=Cc1cccc2c1/C(=N/Nc1ccc(S(N)(=O)=O)cc1)C(=O)N2 | 18.2 | 4.12 | 21.9 | 2.44 | 12.7 | 2.57 | 10.4 | 3.09 | 14 | 1.02 | 5.18 | 3.01 | 31.1 | -0.19 | 6.64 | 1.35 | -1.64 | 1.86 | 3.95 | 0.6
14 | NC(=O)c1ccc(-c2nc(-c3ccccn3)c(-c3ccc4c(c3)OCO4)[nH]2)cc1 | 2.56 | 1.74 | 2.37 | 1.82 | 6.95 | 1.12 | 2.39 | 1.95 | 6.03 | -3.37 | -1.2 | 1.51 | 3.67 | 6 | 2.22 | 1.72 | 1.4 | -0.29 | 0.83 | 5.75
